The structures appear in SMILES notation.

This is an account of results in ChEMBL document CHEMBL3988442, “University of Dundee, Small-Polar-MMV Screening Library” (2021).

This assay addresses AMP-activated protein kinase, AMPK (Homo sapiens) (UniProt P54646+O43741+P54619+Q9UGJ0+Q9Y478+Q13131+Q9UGI9). Description: AMP-dependent Kinase enzyme assay. An in vitro enzyme assay that detects ADP turnover that is directly proportional to AMPK activity. This uses naive AMPK that is activated during the assay with MK-8722. The arrangement: scale not given: direction of the effect not stated beside the values. The conditions noted are these: 30 µM. The assay is classed as functional.
Turning to `COCC[C@]1(O)CCN(CC(=O)NCc2ccccc2C)C[C@H]1C`, the Percent Effect was found to be 8.23%.

In the case of `CN(C)c1ncccc1NC(=O)COC1CCCC1`, the Percent Effect is 6.19%.

`CN(Cc1cc(Br)cn1C)C(=O)Cc1cccc(O)c1`: the Percent Effect is -0.828%.

Turning to `Cc1nn2cccnc2c1C(=O)NCc1ccccc1OC1CCC1`, the Percent Effect was 6.53%.

Take `O=c1c(CN2CCOCC2)coc2ccc(Cl)cc12`: the Percent Effect was -2.73%.

Turning to `CC(C)(C)OC(=O)N[C@H]1CCN(c2cncc(Br)c2)C1`, the Percent Effect amounted to 6.52%.

Turning to `COc1cccc(CN2C[C@H]3CC[C@H]2C3)c1OCCN1CCOCC1`, the Percent Effect is -4.89%.

Consider `CSCC(C)(O)CNS(=O)(=O)c1ccc(F)cc1` (stereo not given), for which the Percent Effect was -4.97%.

For `c1ccn2c(C3CCCN3Cc3nc(C4CC4)no3)nnc2c1` (stereo not given), the Percent Effect was determined as 2.28%.

As for `CCCn1cc(NC(=O)Nc2ccc(F)c(C(=O)NC)c2)cn1`, the Percent Effect came to 8.23%.

As for `CC(C)C(NC(=O)C1CCCC1)c1cc(O)nc(-c2cccnc2)n1` (stereo not given), the Percent Effect was determined as 0.00151%.

For `CCC1c2ccccc2CCN1CCNS(C)(=O)=O` (stereo not given), the Percent Effect was -4.87%.

As to `Cn1cnnc1C1CCN(c2nc3ccccc3o2)CC1`, the Percent Effect turned out to be 1.68%.

As to `Cc1c(C(=O)N2CCC(C(=O)c3nc4ccccc4s3)CC2)cnn1C`, the Percent Effect was 9.2%.

With `c1ccc(CCN2CCN(C3CCOC4(CCOCC4)C3)CC2)nc1` (stereo not given), the Percent Effect is -2.83%.

Regarding `Cc1nn(C)c(C)c1C1CCCN1CC(=O)N(C)c1nccs1` (stereo not given), the Percent Effect is 10.2%.

In the case of `CCCc1nnc(N2CCN(C3CCCC3)CC2)o1`, the Percent Effect is 3.52%.

`CSc1nccc(N2CCC(NCc3ccc4c(c3)OCO4)CC2)n1`: the Percent Effect turned out to be 15%.

`CC(=O)N1CCCC(C(=O)NCCc2ccc(F)c(Br)c2)C1` (stereo not given): the Percent Effect stood at 9.28%.

`Clc1snnc1CN(Cc1cccs1)C1CC1`: the Percent Effect is 3.68%.

Take `CN1CCN(c2ccc(F)cc2NC(=O)NCc2ccon2)CC1`: the Percent Effect was found to be 4.16%.

Take `O=S(=O)(Cc1nc(C2CC2)no1)c1cc(F)ccc1F`: the Percent Effect was 8.83%.

As to `Cc1nc(CN(C)Cc2csc(-c3cccs3)n2)co1`, the Percent Effect stood at 10.3%.

Take `CC(OCC1CC1)C(=O)Nc1ccn(Cc2ccccc2)n1` (stereo not given): the Percent Effect is 2.88%.

In the case of `CNC(=O)c1ccnc(N2CCCC(COc3cccc(C)c3)C2)c1` (stereo not given), the Percent Effect was determined as 29.8%.

Turning to `CCc1ccc(CCn2cnc(C#N)n2)cc1`, the Percent Effect is -0.907%.

As to `Cn1cc(CC(=O)N2CCCC(c3cc(C(F)(F)F)[nH]n3)C2)cn1` (stereo not given), the Percent Effect is -6.59%.

On to `COCCC(=O)N1CCCC(CCC(=O)NCc2ccccc2F)C1` (stereo not given), for which the Percent Effect was found to be 8.91%.

`OCC1(NCc2cccc(-n3cccn3)c2)CCOCC1`: the Percent Effect is -1.31%.

For the compound `O=C(CC1COCCN1)N1CCC(N2CCc3ccccc3C2)CC1` (stereo not given), the Percent Effect is -4.72%.

For `CN(Cc1ccc(F)cc1)Cc1cc2c(cc1Br)OCCO2`, the Percent Effect is -2.13%.

For `O=C(Cc1c(F)cccc1Cl)Nc1cc(N2CCOCC2)ncn1`, the Percent Effect stood at 5.35%.

Consider `COC(=O)c1ccc2c(c1)CCCN2S(=O)(=O)c1cn(C)c(C)n1`, for which the Percent Effect is -5.88%.

As to `O=C(CCc1nnc(-c2ccsc2)o1)NCC1CCN(C2CC2)C1` (stereo not given), the Percent Effect worked out at 4.06%.

Take `CCc1nccn1CC1CCCN1S(=O)(=O)N1CCCOCC1` (stereo not given): the Percent Effect was 15.2%.

In the case of `COCC[C@]1(O)CCN(Cc2ccccn2)C[C@H]1C`, the Percent Effect was 5.38%.

On to `Cc1ccc(CNCc2nccn2C)c(OC(C)(C)C)c1`, for which the Percent Effect is -4.8%.

Take `Nc1nccc(N2CCC(c3cc(Cc4ccccc4)n[nH]3)CC2)n1`: the Percent Effect turned out to be 4.14%.

As for `NCc1ccnc(Oc2ccccc2)c1`, the Percent Effect is -5.26%.

`Cc1ccc(OCCN(C)C2CCOC2=O)cc1` (stereo not given): the Percent Effect was found to be 0.0432%.
